Laboratory results published in PubChem BioAssay (Tox21).
Results filed as inconclusive are left out. Calls of active or inactive are those of the source. Unless noted, calls follow the shape of the dose curve; as a rule, active = well fitted curve in the direction sought with a large enough effect in the repeat runs; inconclusive = weak or mixed curves; inactive = no such curve, though single readings can be large; an effect the other way counts as inactive or inconclusive.

Assays:
[1] = qHTS assay to identify small molecule antagonists of the androgen receptor (AR) signaling pathway using the MDA cell line in the presence of 0.5 nM R1881 - cell viability counter screen (AID 1259242); also: nearly all actives have a fitted effect of over 45% in size
In short: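 MDA-kb2 cells (MMTV-luciferase, AR/GR responsive) were treated with compounds plus 0.5 nM R1881 (final) for 16 hr at 37C, 0% CO2. Viability was then read in the same wells as live-cell protease fluorescence (CellTiter-Fluor, 30 min).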

[2] = biological target: Estrogen receptor (Homo sapiens) (UniProt P03372); assay: qHTS assay to identify small molecule antagonists of the estrogen receptor alpha (ER-alpha) signaling pathway using the BG1 cell line in the presence of 0.1 nM 17-beta-estradiol (AID 1259244); also: nearly all actives have a fitted effect of over 50% in size
Estrogen receptor (Homo sapiens), sequence (P03372 whole entry, looked up): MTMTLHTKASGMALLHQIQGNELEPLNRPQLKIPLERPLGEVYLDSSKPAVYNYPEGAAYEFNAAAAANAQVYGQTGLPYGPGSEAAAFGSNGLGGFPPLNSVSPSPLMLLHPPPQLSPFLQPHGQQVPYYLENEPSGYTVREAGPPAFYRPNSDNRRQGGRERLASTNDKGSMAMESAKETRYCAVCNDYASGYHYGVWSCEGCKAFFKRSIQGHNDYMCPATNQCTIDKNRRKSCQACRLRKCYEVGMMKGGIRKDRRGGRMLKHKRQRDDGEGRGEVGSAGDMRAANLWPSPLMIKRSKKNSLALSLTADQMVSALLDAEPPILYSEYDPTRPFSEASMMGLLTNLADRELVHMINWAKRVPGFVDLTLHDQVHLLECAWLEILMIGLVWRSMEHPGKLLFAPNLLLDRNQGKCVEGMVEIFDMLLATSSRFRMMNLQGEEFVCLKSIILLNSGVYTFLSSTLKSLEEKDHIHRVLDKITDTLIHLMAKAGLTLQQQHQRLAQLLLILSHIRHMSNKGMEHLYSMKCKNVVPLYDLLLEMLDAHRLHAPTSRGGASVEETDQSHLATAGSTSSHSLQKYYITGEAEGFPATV
In short: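 VM7Luc4E2 cells (endogenous full-length ER-alpha, 4×ERE-luciferase), kept 5 days in phenol red-free, charcoal-stripped FBS medium; 4,000 cells/well. Compounds added with 0.1 nM (final) 17beta-estradiol, 22 hr at 37C; luminescence read with ONE-Glo after 30 min.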

[3] = qHTS assay to identify small molecule HDAC inhibitors (AID 1259364); also: top concentration of the series differs between compounds; nearly all actives have a fitted effect of over 45% in size
In short: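 Wild-type HCT-116 cells, plated overnight at 37 C, exposed to compounds 2 hr at 37 C; luminogenic HDAC-Glo substrate then added 30 min at room temperature. Luminescence reports relative endogenous class I/II HDAC activity.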

[4] = qHTS assay to identify small molecule HDAC inhibitors - cell viability counter screen (AID 1259365); also: series mostly up to about 92 µM; nearly all actives have a fitted effect of over 50% in size
In short: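 Measured quantity is CellTiter-Glo luminescence from wild-type HCT-116 cells after compound incubation of 2hr at 37C, 5% CO2; reagent developed 30min at room temperature.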

[5] = qHTS assay to identify small molecule agonists of the sonic hedgehog signaling (Shh) pathway - cell viability counter screen (AID 1259366); also: nearly all actives have a fitted effect of over 50% in size; also: potency is read from the fitted curve at half-maximal effect
In short: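 In quantitative high-throughput format, 3T3 Gli1-Luc cells were exposed to compounds for 24hr and multiplexed for viability using CellTiter-Fluor, incubated 1hr at 37C before the fluorescence read.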

[6] = qHTS assay to identify small molecule antagonists of the sonic hedgehog signaling (Shh) pathway - cell viability counter screen (AID 1259367); also: nearly all actives have a fitted effect of over 55% in size
In short: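 NIH/3T3-derived Gli1-Luc reporter cells, 2,000/well, plated 4 hr before compound addition, then stimulated with conditioned medium for 24 hr at 37C. Viability measured in the same wells by CellTiter-Fluor fluorescence, reagent added at 23 hr for 1 hr.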

[7] = qHTS assay to identify small molecule phospholipidosis (PLD) inducers (AID 1259344; active = well fitted curve in the direction sought with a large enough effect; an effect the other way counts as inactive or inconclusive)
In short: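 HepG2 cells, 900/well, treated with compound plus LipidTOX Red for 24 h at 37 C; amiodarone positive and DMSO negative controls. Fixed with paraformaldehyde/Hoechst, then high-content imaging scored LipidTOX pit count and integrated intensity per well and per cell.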

[8] = qHTS assay to identify small molecule agonists of the sonic hedgehog signaling (Shh) pathway (AID 1259368; calls by dose curve;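 also: NIH/3T3-derived 3T3Gli1-Luc cells carrying a stable Gli1-driven firefly luciferase reporter; series mostly up to about 92 µM; nearly all actives have a fitted effect of over 15% in size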)
In short: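 NIH/3T3-derived 3T3Gli1-Luc cells with stably integrated Gli1-driven firefly luciferase, 2,000 cells/well, compounds added after 4 hr. Incubated 24 hr at 37C, 5% CO2; luminescence read after 30 min with luciferase reagent at room temperature.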

Measured: Potency

COC(=O)c1ccccc1CS(=O)(=O)NC(=O)Nc1nc(OC)cc(OC)n1
inactive: [1] | [2] | [3] | [4] | [5] | [6]

CCc1cc(OC)c(C[C@H](C)N)cc1OC
inactive: [1] | [7] | [3] | [4] | [6] | [8]

CCCN1CCC[C@@H]2Cc3nc(N)ncc3C[C@H]21
inactive: [1] | [2] | [7] | [3] | [4] | [5] | [8]

C=C(Cl)CSC(=S)N(CC)CC
inactive: [1] | [3] | [4] | [5] | [6] | [8]

CN(C)C1CCCCC1
inactive: [1] | [2] | [3] | [4] | [5] | [6] | [8]

Clc1nc(Cl)nc(Nc2ccccc2Cl)n1
inactive: [1] | [2] | [3] | [4] | [5] | [6] | [8]

O=C(Cl)OCc1ccccc1
inactive: [1] | [2] | [3] | [4] | [5] | [6] | [8]

Cc1cc(OC(=O)N(C)C)nn1C(=O)N(C)C
inactive: [1] | [3] | [4] | [5] | [8]

CCN[C@@H](C)Cc1cccc(C(F)(F)F)c1
inactive: [1] | [2] | [3] | [4] | [5] | [6] | [8]

CCNc1nc(NCC)nc(SC)n1
inactive: [1] | [2] | [3] | [4] | [5] | [8]

CC(C)(C)C(=O)Cl
inactive: [1] | [2] | [3] | [4] | [5] | [8]

COc1cc(CCN)cc(OC)c1OC
inactive: [1] | [2] | [7] | [3] | [4] | [5] | [6] | [8]

CCCC(C)(COC(N)=O)COC(N)=O
inactive: [1] | [7] | [3] | [4] | [5] | [6] | [8]

C=CCc1cc(OC)c2c(c1)OCO2
inactive: [1] | [3] | [4] | [5] | [6] | [8]

N[C@@H](Cc1ccc(Oc2cc(I)c(O)c(I)c2)c(I)c1)C(=O)O
inactive: [1] | [7] | [3] | [4] | [5] | [8]

Cl/C=C/CCl
inactive: [1] | [3] | [4] | [5] | [8]

O=C(O)c1c(Cl)ccc2cc(Cl)cnc12
inactive: [1] | [2] | [3] | [4] | [5] | [6] | [8]

C(COCC1CO1)OCC1CO1 (stereo unspecified)
inactive: [1] | [2] | [3] | [4] | [5] | [8]

CCOC(=O)N(C)N=O
inactive: [1] | [3] | [4] | [5] | [6] | [8]

CCC1(CC)C(=O)C=CNC1=O
inactive: [1] | [7] | [3] | [4] | [5] | [6] | [8]

CCCCCCCCSC(=O)Oc1cc(Cl)nnc1-c1ccccc1
inactive: [1] | [2] | [3] | [4] | [5] | [8]

Oc1ccc2c3c1O[C@H]1[C@@H](O)C=C[C@H]4[C@@H](C2)NCC[C@@]341
active: [5] 28.1 µM
inactive: [1] | [7] | [3] | [4]

CC[C@H](O)C(C[C@H](C)N(C)C)(c1ccccc1)c1ccccc1
inactive: [1] | [3] | [4] | [8]

S=C=S
inactive: [1] | [2] | [7] | [3] | [4] | [5] | [6] | [8]
